# Reference: PMC4552634, “A New Set of Chemical Starting Points with Plasmodium falciparum Transmission-Blocking Potential for Antimalarial Drug Discovery” (PLoS ONE, 2015)
# Where two headings read alike, the source gives them in different places. About 3,200 (25%) of roughly 13,000 compounds showed an effect of 50% or more. This is one part of the list.
# Tested on: P. falciparum stage V gametocytes
# Design: BacTiter-Glo ATP luminescence viability of purified stage V gametocytes in 384-well plates, per cent inhibition versus DMSO
# Conditions: 48 h, 5 µM, inhibitor
SMILES,% Inhibition,% Inhibition (% Inhibition)
CCCCCOc1ccc(C(O)C(CN2CCCCC2)c2ccccc2)cc1 (stereo not drawn) [TCMDC-124165],1.137%,–
CN(Cc1cccc(O)c1)C1CCN(c2cc(NC(=O)c3ccc(F)cc3)ccn2)C1 (centres unmarked) [TCMDC-134955],-27.34%,–
Clc1ccc(CNc2ccnc(NCCc3coc4ccccc34)n2)c(Cl)c1 [TCMDC-135113],37.58%,–
CC(=O)NC1=NC(C)(C)N(OCc2ccc(Cl)c(Cl)c2)C(NC(C)=O)=N1 [TCMDC-131594],-1.877%,–
COCCNCc1nc(-c2ccc3c(Nc4ccc(F)c(O)c4)ccnc3c2)cs1 [TCMDC-138411],27.64%,–
COCCNCc1cccc(-c2ccc(CN(C(=O)NC3CCCCC3)C3CCN(Cc4ccccc4)CC3)cc2)c1 [TCMDC-140636],84.07%,–
Cc1ccc(NCC(=O)Nc2ccc(F)c(Cl)c2)cc1S(=O)(=O)N1CCOCC1 [TCMDC-123553],-4.453%,–
O=C(/C=C/c1ccc(Cl)c(Cl)c1)NCCCCCN1CCCC(CNS(=O)(=O)c2ccc(F)cc2)C1 (centres unmarked) [TCMDC-139596],59.41%,–
COc1ccc(C[C@H](N)C(=O)N[C@H]2[C@@H](O)[C@H](n3cnc4c(N(C)C)ncnc43)O[C@@H]2CO)cc1 [TCMDC-123927],–,96.23%
CCC(C)(C)c1ccc(OCCCC(=O)Nc2ccc(Cl)c([N+](=O)[O-])c2)c(C(C)(C)CC)c1 [TCMDC-125721],-38.1%,–
O=C(Nc1ccc(-c2nc3ccccc3[nH]2)cc1)c1ccc(Cl)s1 [TCMDC-123725],-15.63%,–
COc1cc(NC(=O)/C=C/c2ccccc2OC(F)(F)F)cc(OCCN2CCN(CCN3CCOCC3)CC2)c1 [TCMDC-140929],-8.825%,–
Oc1ccc2[nH]c(-c3cccs3)nc2c1CN1CCC(N2CCCC2)CC1 [TCMDC-136356],-12.57%,–
O=C(CSc1nc(-c2ccccc2Cl)ns1)Nc1cccc(F)c1 [TCMDC-124549],39.34%,–
Cc1nn(-c2ccccc2)c2sc(C(=O)N(CCCN(C)C)c3nc(-c4ccccc4)cs3)cc12 [TCMDC-125428],100.2%,–
CC(C)NCc1ccc(-c2ccc(NC(=O)c3ccc(C#N)cc3)cc2)cc1 [TCMDC-132589],83.96%,–
COc1cc2nc(N3CCC(CNC(=O)c4ccc(-c5ccc(C(=O)N(C)C)cc5OCCO)cc4)CC3)nc(N)c2cc1OC [TCMDC-138766],-18.75%,–
COC(=O)c1cc(OC)c(OC)cc1NC(=O)NC12CC3CC(CC(C3)C1)C2 [TCMDC-124384],-44.27%,–
CN(C)CCOc1ccc(-n2c(-c3nonc3N)nc3cncc(-c4ccc(F)cc4)c32)cc1 [TCMDC-134178],-7.095%,–
Cc1c(C)c2c(c(C)c1O)CC[C@@](C)(C(=O)N1CCC(CCN3CCC(c4c[nH]c5ccccc45)CC3)CC1)O2 [TCMDC-139898],69.88%,–
CC(C)(C)c1ccc(NC(=O)c2cccc(CN3CCCN(CC4CCCCC4)CC3)c2)cc1 [TCMDC-135980],-75.44%,–
CO/C(=C\C=C\c1cc2cc(Cl)c(Cl)cc2[nH]1)C(=O)NC1CCN(CCCc2ccccc2)CC1 [TCMDC-139657],70.65%,–
O=C(Nc1ccccc1C(F)(F)F)NC1CCC(CN2CCC(c3c[nH]c4ccccc34)CC2)CC1 (centres unmarked) [TCMDC-140197],–,5.962%
CC(=O)C=C1CC(=O)N(C[C@@H](O)[C@H]2O[C@@H]3OC(C)(C)O[C@@H]3[C@H]2O)c2ccccc2N1 [TCMDC-138271],11.95%,–

SMILES,% Inhibition,% Inhibition (% Inhibition)
C=CCOC(=O)N1CCC(CNCc2ccc(-c3cccc(-c4nc5ccccc5[nH]4)c3)cc2)C1.O=C(O)C(F)(F)F (stereo not drawn) [TCMDC-132566],89.86%,–
COc1ccc(S(=O)(=O)Nc2cc(C)cc(Br)c2OC)cc1N1CCN(C(=O)C(Cl)(Cl)Cl)CC1 [TCMDC-139808],8.102%,–
CCN(CC)CCCNc1ncc2c(-c3ccc(NC(=O)Nc4cc(C(F)(F)F)ccc4F)c(F)c3)nn(C)c2n1 [TCMDC-141609],106.5%,–
COc1ccc(CN2CCCN(Cc3cccc(NC(=O)c4cc5ccccc5s4)c3)CC2)cc1 [TCMDC-141867],-63.54%,–
CCCCCN1CCC(NS(=O)(=O)c2cccc(C(=O)Nc3ccc(Cl)cc3)c2)CC1 [TCMDC-132806],32.08%,–
Cc1cc(-c2ccc(Cl)cc2)c2c(N)c(C(=O)Nc3ccc(F)cc3)sc2n1 [TCMDC-124117],40.98%,–
Oc1ccc(CCNc2nc(NCCCOc3ccccc3-c3cccc(C(F)(F)F)c3)nc(N3CCNCC3)n2)cc1 [TCMDC-134134],10.32%,–
O=C(NCC1Cc2cc(Oc3ccccc3)ccc2O1)c1ccc([N+](=O)[O-])o1 (stereo not drawn) [TCMDC-124802],28.95%,–
COc1cccc(C2C(C(=O)Nc3ccccc3)=C(C)N=c3sc(=Cc4ccc(O)cc4)c(=O)n32)c1 (stereo not drawn) [TCMDC-125613],-17.06%,–
O=C(NCc1ccc(C(=O)NC2CCCCCC2)cc1)c1ccc(O)c(-c2ccc(Cl)c(Cl)c2)c1 [TCMDC-140846],-16.48%,–
O=C(Nc1ccc2c(c1)CCC2)c1ccc(N2CCN(c3ccncc3)CC2)cc1 [TCMDC-135127],32.87%,–
CO/C(=C\C=C\c1cc2cc(Cl)c(Cl)cc2[nH]1)C(=O)NCCCN1CCN(c2cccc(OCC(=O)Nc3ccccc3)c2)CC1 [TCMDC-139822],-45.25%,–
O=S(=O)(NCCN1CCCC1)c1ccc(-c2ccc(CNC3Cc4ccccc4C3)cc2)s1 [TCMDC-132234],69.5%,–
O=C(Nc1ccc(-c2ccc(-c3nc4ccc(C(F)(F)F)cc4[nH]3)cc2)cc1)Nc1ccc(F)c(F)c1F [TCMDC-133223],-19.68%,–
CCCCOc1cc(OC)c2ccccc2c1CCNCCCCNCCc1c(OCCCC)cc(OC)c2ccccc12 [TCMDC-137845],110.3%,–
CCc1cn2c3c(cc(C(=O)N[C@@H](Cc4ccccc4)[C@H](O)CNC4CC4)cc13)N(CC)S(=O)(=O)CC2 [TCMDC-135553],73.35%,–
COc1ccc(C[C@H](N)C(=O)N[C@H]2[C@@H](O)[C@H](n3cnc4c(N(C)C)ncnc43)O[C@@H]2CO)cc1 [TCMDC-123493],–,123.8%
O=C(CSc1nc2ccc([N+](=O)[O-])cc2s1)Nc1ccccc1-c1ccccc1 [TCMDC-124341],43.04%,–
Cc1nc2ccc3ccc(CNc4ccc(C(=O)N[C@@H](CCC(=O)O)C(=O)O)c(F)c4)cc3c2c(=O)[nH]1 [TCMDC-138112],-4.938%,–
O=C(N1CCN(c2ccnc3cc4c(cc23)N(Cc2ccccc2)CC4)CC1)C(F)(F)F [TCMDC-140138],5.48%,–
O=C(N[C@@H](Cc1ccccc1)C(=O)NCCN1CCOCC1)c1ccc(O)c(-c2ccc(Cl)c(Cl)c2)c1 [TCMDC-140851],14.71%,–
Cc1cccc2[nH]c(-c3ccc(-c4cccc(CNCCCNS(C)(=O)=O)c4)cc3)nc12 [TCMDC-133082],-3.877%,–
Cc1sc2ncnc(Sc3nc4ccccc4[nH]3)c2c1C [TCMDC-123835],57.62%,–
CN1CCc2ccc(NC(=O)Nc3cccc(C(=O)c4ccccc4)c3)cc2C1 [TCMDC-139177],-22.18%,–

SMILES,% Inhibition,% Inhibition (% Inhibition)
COc1ccccc1CNC(=O)c1cc(Br)cc(N2CCN(c3ccncc3)CC2)c1 [TCMDC-135151],104.3%,–
CC(=O)N(Cc1cccc(-c2cccc(CNCc3ccc4c(c3)OCO4)c2)c1)C1CCN(Cc2ccccc2)CC1 [TCMDC-140529],-13.98%,–
COc1ccc(-c2nc(NC(=O)Cc3ccc4c(c3)OCCO4)sc2C)cc1 [TCMDC-124374],41.12%,–
CN1CCN(c2ccc(CNc3ccc4ncc(-c5ccc(OC(F)(F)F)cc5)n4n3)cc2)CC1 [TCMDC-136689],-0.7792%,–
CS(=O)(=O)CCNCc1cccc(-c2cc3c(Nc4ccc5c(cnn5Cc5ccccc5)c4)ncnc3s2)c1 [TCMDC-134664],-36.31%,–
O=S(=O)(NCCN1CCCC1)c1ccc(-c2ccccc2CNC2Cc3ccccc3C2)cc1 [TCMDC-132210],61.07%,–
CC1(C)N=C(N)N=C(N)N1OCCCNC(=O)c1ccc([N+](=O)[O-])cc1 [TCMDC-131666],6.997%,–
CCCCCCNC(=O)C(N)CCCC(N)C(=O)NCCCCCC (stereo not drawn) [TCMDC-131401],16.24%,–
Oc1ccc(CCCNc2nc(NCc3cccc4ccccc34)nc(N3CCCNCC3)n2)cc1 [TCMDC-133445],-39.91%,–
CCC(C(=O)Nc1cc(=O)[nH]c2nc(-c3ccco3)nn12)c1ccccc1 (centres unmarked) [TCMDC-125323],-11.89%,–
c1ccc(CNc2nc(NCCc3cnc[nH]3)nc(N3CCCC4CCCCC43)n2)cc1 (stereo not drawn) [TCMDC-139742],0.6761%,–
COc1ccc2nc3cc(Cl)ccc3c(Nc3ccc(Oc4ccc(Nc5c6ccc(Cl)cc6nc6ccc(OC)cc56)cc4)cc3)c2c1.Cl [TCMDC-137674],-12.74%,–
O=C(NCC1CCC(C(=O)NCc2cccc3ccccc23)CC1)c1ccc(O)c(-c2ccc(Cl)c(Cl)c2)c1 (stereo not drawn) [TCMDC-140895],-0.9635%,–
Cn1nc(-c2ccc(S(=O)(=O)NC3CCC(CN4CCC(c5c[nH]c6ccccc56)CC4)CC3)s2)cc1C(F)(F)F (centres unmarked) [TCMDC-140166],–,62.77%
COc1ccc2nccc(N3CCC(O)(CCNCc4ccc5c(n4)NC(=O)CS5)CC3)c2n1 [TCMDC-134553],-13.65%,–
Cn1nc(-c2ccc(S(=O)(=O)NC3CCC(CN4CCC(c5c[nH]c6ccccc56)CC4)CC3)s2)cc1C(F)(F)F (centres unmarked) [TCMDC-140174],–,96.23%
O=C(Nc1ccccc1C(F)(F)F)NC1CCC(CN2CCC(c3c[nH]c4ccccc34)CC2)CC1 (centres unmarked) [TCMDC-140177],–,-23.5%
Cc1ccc(NC(=O)c2ccc(Cl)c(Cl)c2)cc1-c1ccc(C(=O)Nc2ccncc2)cc1 [TCMDC-133696],-4.564%,–
Cc1cc(F)ccc1[C@H]1CNCCN1C(=O)N(C)[C@@H](C)c1cc(C(F)(F)F)cc(C(F)(F)F)c1 [TCMDC-138495],76.86%,–
O=C(Nc1cccc(-c2nn3ccccc3c2-c2ccnc(Nc3ccccc3)n2)c1)c1c(F)cccc1F [TCMDC-135526],-37.81%,–
Cc1cc(N2CCCC2)nc(/N=C(\N)Nc2cccc(C(F)(F)F)c2)n1 [TCMDC-138509],20.83%,–
Cc1cccc2nc(-c3cccc(-c4ccc(CNCCc5ccncc5)cc4)c3)[nH]c12.O=C(O)C(F)(F)F [TCMDC-132846],-3.628%,–
Clc1ccccc1CNc1noc(-c2sccc2Br)n1 [TCMDC-134189],-9.305%,–
